Screening data (PubChem BioAssay)
FadD28 FP inh: M. tuberculosis FadD28 bisubstrate binding inhibition; inhibition, % at 12.5 µM; 0.22% of 360,000 active; FadD28 bisubstrate probe binding, fluorescence polarization; in the data active = inhibition above about 8.5%, passing the limit was not always enough
Y pestis TopoI: blocks Yersinia pestis topoisomerase I activity | 0.064% of 360,000 active | activity, % at 10 µM | Y. pestis Topo-I cleavage product accumulation, plate reader; in the data active = activity above about 50%, passing the limit was not always enough
TcdB GH inh: inhibitors of Clostridioides difficile toxin B glycohydrolase. P18177. TcdB glycohydrolase enzymatic assay, plate reader. inhibition, % at 9.99 µM. 0.24% of 350,000 active; in the data active = inhibition above about 10%
BioA inh-1: BioA (M. tuberculosis) enzyme inhibition; inhibition, % at 9.99 µM; purified M. tuberculosis BioA enzyme, plate reader; AID 602481; 0.096% of 360,000 active; in the data active = inhibition above about 40%
Vc quorum ag: inducers of Vibrio cholerae quorum light production without autoinducers. V. cholerae BH1578 lux reporter, luminescence, 6 h. AID 588436. activation, % at 18.7 µM. 0.16% of 350,000 active; in the data active = activation mostly above about 9.7%, no sharp cut-off
BioA inh-2: inhibitors of Mycobacterium tuberculosis BioA enzyme. shares compounds with BioA inh-1. purified BioA enzyme, plate reader, dose response. max activity, %. 310 tested, under 10 active. AID 651679;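 also: top concentration of the dilution series was 10 µM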
Target sequence (P9WQ81 whole entry, looked up): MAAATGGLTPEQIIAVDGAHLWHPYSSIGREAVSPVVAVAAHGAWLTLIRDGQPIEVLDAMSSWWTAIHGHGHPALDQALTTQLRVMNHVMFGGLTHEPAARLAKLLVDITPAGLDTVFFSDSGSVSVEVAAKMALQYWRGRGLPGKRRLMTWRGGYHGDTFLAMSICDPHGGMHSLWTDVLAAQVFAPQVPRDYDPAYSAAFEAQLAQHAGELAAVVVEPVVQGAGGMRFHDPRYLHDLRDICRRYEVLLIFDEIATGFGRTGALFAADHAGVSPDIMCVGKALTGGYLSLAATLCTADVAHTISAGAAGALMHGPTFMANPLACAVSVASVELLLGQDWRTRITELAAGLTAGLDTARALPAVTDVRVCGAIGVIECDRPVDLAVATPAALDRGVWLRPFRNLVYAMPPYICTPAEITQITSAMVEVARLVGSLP
HepG2 cytotox: HepG2 viability loss; shares compounds with BioA inh-1; HepG2 cytotoxicity, plate reader; max activity, %; 310 tested, under 10 active; AID 651898
3T3 cytotox 5: NIH3T3 viability loss. NIH3T3 cytotoxicity, plate reader. activity change, negative = cytotoxicity, % at 26 µM. 310 tested, under 10 active. AID 651900. shares compounds with BioA inh-1
Of the large screens only hits and unclear results are named; the others gave an inactive call (follow-up assays come after a bar, where shown). The list is not random: actives were taken first. Their share in the collection is about 0.58%. Unless noted, no rule for the calls is given here.

Cc1cc(C(=O)COC(=O)CC2Sc3ccccc3NC2=O)c(C)n1-c1cccc(C(F)(F)F)c1 (stereo not given)	none
COCC(=O)Nc1ccc2c(c1)C(=O)N(C)C[C@H](OC)[C@@H](C)CN(C(=O)c1ccccc1)[C@@H](C)CO2	none (no result: FadD28 FP inh, Y pestis TopoI, TcdB GH inh, Vc quorum ag)
O=C(CN1C(=O)S/C(=C\c2ccc(O)c([N+](=O)[O-])c2)C1=O)Nc1ccc(N2CCOCC2)cc1	none
COc1ccccc1-n1c(SCC(=O)N(C)C2CCS(=O)(=O)C2)nc2ccccc2c1=O (stereo not given)	BioA inh-1 inconclusive (no result: TcdB GH inh)
O=C(COc1cccc(C(F)(F)F)c1)N1CCN(c2ccccc2O)CC1	none (no result: BioA inh-1)
Cc1c(OC(C)C(=O)NCc2ccccn2)ccc2c3c(c(=O)oc12)CCC3 (stereo not given)	BioA inh-1 43 | BioA inh-2 inactive | HepG2 cytotox inactive | 3T3 cytotox 5 inactive
Cc1ccc(N2C(=O)c3ccccc3C2=O)cc1	none
CSc1ccc(S(=O)(=O)N2CCC(C(=O)Nc3cccnc3)CC2)cc1	BioA inh-1 70.7 | BioA inh-2 inactive | HepG2 cytotox inactive | 3T3 cytotox 5 inactive
O=C(Cc1ccccc1)N1CC[C@@H]2[C@H](CO)Nc3ccc(Br)cc3[C@@H]21	BioA inh-1 44 (no result: FadD28 FP inh, Y pestis TopoI, Vc quorum ag) | BioA inh-2 inactive | HepG2 cytotox inactive | 3T3 cytotox 5 inactive
CC(=O)Nc1ccc(C=NNc2ccc([N+](=O)[O-])cc2S(=O)(=O)Nc2ccccc2C(=O)O)cc1	none
O=C(Nc1ccc(F)c(Cl)c1)C1CCCN(c2cnccn2)C1 (stereo not given)	BioA inh-1 41.0 | BioA inh-2 inactive | HepG2 cytotox inactive | 3T3 cytotox 5 inactive
COc1cccc(-c2ccc3c(c2)[C@@H]2[C@@H](CCN2C(=O)CN2CCOCC2)[C@@H](CO)N3)c1	none (no result: FadD28 FP inh, Y pestis TopoI, BioA inh-1, Vc quorum ag)
COc1ccccc1CN1C[C@H](C)[C@H](OC)CN(C)C(=O)c2cc(NC(C)=O)ccc2OC[C@H]1C	none (no result: FadD28 FP inh, Y pestis TopoI, TcdB GH inh, Vc quorum ag)
CO[C@H]1CC[C@@H]2CCOc3ccc(C#N)cc3C(=O)N(C)C[C@H](C)C(=O)N(C)C[C@H]1O2	none (no result: FadD28 FP inh, Y pestis TopoI, Vc quorum ag)
COc1ccc(C(=O)Nc2ccc(C(=O)OCC(=O)c3ccccc3)cc2)cc1	none (no result: TcdB GH inh, Vc quorum ag)
COc1ccc(-c2nnn(CC(=O)NCc3ccc4c(c3)OCO4)n2)cc1OC	none (no result: BioA inh-1)
O=C(c1ccc(S(=O)(=O)Nc2ccccc2F)cc1)N1CCN(c2ccccc2O)CC1	BioA inh-1 67 | BioA inh-2 inactive | HepG2 cytotox inactive | 3T3 cytotox 5 inactive
CC(=O)c1ccc(C(=O)NC2CCCN(Cc3ccccc3F)C2)s1 (stereo not given)	BioA inh-1 46 | BioA inh-2 inactive | HepG2 cytotox inactive | 3T3 cytotox 5 inactive
O=C(C1CCOCC1)N1CC[C@@H]2[C@H](CO)Nc3ccc(Br)cc3[C@@H]21	BioA inh-1 72 (no result: FadD28 FP inh, Y pestis TopoI, Vc quorum ag) | BioA inh-2 inactive | HepG2 cytotox inactive | 3T3 cytotox 5 inactive
CCOC(=O)C1(CCc2ccccc2)CCN(C(=O)CN2CCOC2=O)CC1	BioA inh-1 58.6 | BioA inh-2 inactive | HepG2 cytotox inactive | 3T3 cytotox 5 inactive
CCNC(=O)C[C@H]1CC[C@@H]2[C@@H](COc3ccc(NC(=O)Nc4cccc(F)c4)cc3C(=O)N2C)O1	BioA inh-1 41.7 (no result: FadD28 FP inh, Y pestis TopoI, Vc quorum ag) | BioA inh-2 inactive | HepG2 cytotox inactive | 3T3 cytotox 5 inactive
CN(C)C(CNC(=O)C1CCN(S(=O)(=O)c2ccccc2C(F)(F)F)CC1)Cc1ccccc1 (stereo not given)	none
COc1cc2cnc(-c3cccnc3)cc2cc1OC	BioA inh-1 46.4 | BioA inh-2 inactive | HepG2 cytotox inactive | 3T3 cytotox 5 inactive
Cn1ncc2cc3c(Nc4ccc(Cl)cc4)cccc3nc21	BioA inh-1 81 (no result: Y pestis TopoI, Vc quorum ag) | BioA inh-2 inactive | HepG2 cytotox inactive | 3T3 cytotox 5 inactive
O=C(Nc1ccc(Cl)cc1)N[C@H]1CC[C@H](CCn2cc(C3(O)CCCC3)nn2)O[C@@H]1CO	none (no result: FadD28 FP inh, Y pestis TopoI, Vc quorum ag)
CC(=O)N1CCN(c2ccc([N+](=O)[O-])cc2C=C2C(=O)NC(=O)NC2=O)CC1	BioA inh-1 44.2 (no result: TcdB GH inh) | BioA inh-2 inactive | HepG2 cytotox inactive | 3T3 cytotox 5 inactive
